A number with no mark means an inactive call.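 How the source made its calls, unless noted: active means RAM network inhibition above 8.4% in each of two replicates, 3 SD over the compound average; inconclusive means above 8.4% inhibition in only one replicate; inactive means 8.4% inhibition or less in each replicate.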
Assay: RAM pathway blockade in budding yeast – dse1pr::URA3 reporter, 5-FOA selection, pilot screen (AID 869;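 active means inhibition over a set limit, the all-compound mean plus 3 SD, in both replicate runs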;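 further: 0% = DMSO wells with no growth and 100% = 10 µM 1-NA-PP1 with full growth; RAM network block rescues cells from 5-FOA so hits raise OD615 growth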)
Conditions: S. cerevisiae dse1pr::URA3 5-FOA growth, OD615, 2 d; at 10 µM; active compounds read high; strain carries analog-sensitive mutant Cbk1 kinase

Structure (SMILES) | inhibition [%]
COc1ccc(C2C(C(=O)N3CCOCC3)CCC(=O)N2c2cc(OC)c(OC)c(OC)c2)cc1 (stereo not given) | 0.705
COc1ccccc1C(=O)Nc1nnc(-c2ccc3c(c2)CCCC3)o1 | 0.08
CCc1ccc(NC(=O)C2CC=CCC2C(=O)O)cc1 (stereo not given) | -0.5
O=C(Cn1cc2c(n1)CCCCC2)Nc1ccc(F)cc1F | 0.55
Nc1c(C(=O)c2ccc(Br)s2)oc2ccccc12 | -0.045
O=C1c2ccccc2C(Nc2cccnc2)N1Cc1ccc2c(c1)OCO2 (stereo not given) | 0.205
Cn1c(Cn2c(=O)sc3ccccc32)nnc1SCC(=O)N1CCCCCC1 | 2.58
CCS(=O)(=O)N1CCN(Cc2nc3ccccc3c(=O)[nH]2)CC1 | 1.33
Cc1cccc(OCc2nnc(SCC(=O)NCCc3ccccc3)o2)c1 | 3.1
CC(=O)Nc1ccc(NC2(C)C(=O)c3ccccc3C2=O)cc1 | 1.94
COC(=O)c1cn(C(C)C(=O)NCc2ccco2)c2ccccc12 (stereo not given) | 1.68
O=C1N2CN(C(c3ccccc3)c3ccccc3)CN=C2SC1(CO)CO | 1.88
CC(C)N1C(=O)CCC1C(=O)NCc1ccccc1Cl (stereo not given) | 1.68
O=C(COC(=O)c1ccc(S(=O)(=O)NCc2ccco2)cc1)Nc1ccccc1OC(F)F | 1.43
Cn1c(NC(=O)CC(C)(C)C)cc(=O)n(C)c1=O | 3.15
O=C(Nc1ccc2oc(-c3ccccc3)nc2c1)c1ccncc1 | 0.165
Cc1nccn1-c1ncnc2sc3c(c12)CCCC3 | 1.15
O=C(c1ccc2snnc2c1)N1CCCC1 | 1.14
CCC(Oc1ccccc1)C(=O)Nc1cc(C)on1 (stereo not given) | 0.86
Cc1cc(C)n(Cc2ccccc2F)c(=O)c1C#N | 0.375

Structure (SMILES) | inhibition [%]
CC(=O)C1=C(O)C(=O)N(CC(=O)O)C1c1ccccc1Cl (stereo not given) | 2.28
O=C(C(c1ccccc1)c1ccccc1)N1CCOCC1 | 0.87
Cc1cccc(N2CCN(C(=O)C3CCCN(S(=O)(=O)c4cccc5cccnc45)C3)CC2)c1C (stereo not given) | 1.32
O=C(Cn1cc2c(n1)CCCCC2)N1CCCCC1 | 1.23
c1ccc(OCc2nn3c(-c4ccccn4)nnc3s2)cc1 | 1.48
Cc1ccc(Cl)cc1N1CCN(C(=O)CCC(=O)O)CC1 | 1.51
Clc1ccc(-c2nc(-c3ccccn3)no2)cc1Cl | 2.6
O=C(c1ccccc1)c1cccc(NC(=O)c2ccco2)c1 | -0.895
Cc1noc(NS(=O)(=O)c2ccc(NC(=O)CCn3c(=O)oc4ccccc43)cc2)c1C | 1.24
Cc1noc(C)c1CSCC(=O)OCC(=O)NC1CCCCC1 | 0.26
O=C(CCc1nc2ccccc2[nH]1)NCc1ccc2c(c1)OCO2 | 2.1
Nc1c(Br)cc(Br)c(N2CCCC2=O)c1Br | 1.68
C1=C(N2CCOCC2)/C(=C/c2nc3ccccc3[nH]2)CC1 | 0.41
COc1ccc(C(C)(C)C)cc1NC(=O)COC(=O)c1cnc(C)cn1 | 0.395
COc1ccccc1NC(=O)Nc1ccc(Br)cn1 | 2.98
Cc1onc(-c2ccccc2Cl)c1C(=O)N(C)C1CCCCC1 | -0.15
CSC1=N/C(=C\c2ccccc2F)C(=O)S1 | 0.435
Cc1nc2cc(-c3cccc(F)c3)nn2c(C)c1CCC(=O)N1CCN(c2ccccn2)CC1 | 0.32
COC(=O)c1c(NC(=O)CCN2CCOCC2)sc2c1CCCC2 | 0.935
CCOCCCNC(=O)C(NC(=O)CNC(C)=O)c1ccc(Cl)cc1 (stereo not given) | 2.1

Assay: RAM signaling pathway blockade in yeast – S. cerevisiae, Pdr1DBD-CYC8 efflux-inhibited sensitized strain, primary screen (AID 1298);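 further: 0% = DMSO untreated cells without growth and 100% = 10 µM 1-NA-PP1 full growth; higher means more yeast growth rescued from 5-FOA killing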
Conditions: S. cerevisiae cbk1-as DSE1-URA3 strain, 5-FOA growth OD615, 2 d; at 50 µM; active compounds read high

Structure (SMILES) | RAM network inhibition [%]
COc1ccc(C2C(C(=O)N3CCOCC3)CCC(=O)N2c2cc(OC)c(OC)c(OC)c2)cc1 (stereo not given) | 1.3
COc1ccccc1C(=O)Nc1nnc(-c2ccc3c(c2)CCCC3)o1 | -0.58
CCc1ccc(NC(=O)C2CC=CCC2C(=O)O)cc1 (stereo not given) | 4.12
O=C(Cn1cc2c(n1)CCCCC2)Nc1ccc(F)cc1F | 2.75
Nc1c(C(=O)c2ccc(Br)s2)oc2ccccc12 | 2.7
O=C1c2ccccc2C(Nc2cccnc2)N1Cc1ccc2c(c1)OCO2 (stereo not given) | 1.74
Cn1c(Cn2c(=O)sc3ccccc32)nnc1SCC(=O)N1CCCCCC1 | 1.04
CCS(=O)(=O)N1CCN(Cc2nc3ccccc3c(=O)[nH]2)CC1 | 6.05
Cc1cccc(OCc2nnc(SCC(=O)NCCc3ccccc3)o2)c1 | 1.99
CC(=O)Nc1ccc(NC2(C)C(=O)c3ccccc3C2=O)cc1 | 1.23
COC(=O)c1cn(C(C)C(=O)NCc2ccco2)c2ccccc12 (stereo not given) | 2.95
O=C1N2CN(C(c3ccccc3)c3ccccc3)CN=C2SC1(CO)CO | 1.39
CC(C)N1C(=O)CCC1C(=O)NCc1ccccc1Cl (stereo not given) | 0.01
O=C(COC(=O)c1ccc(S(=O)(=O)NCc2ccco2)cc1)Nc1ccccc1OC(F)F | 7.18
Cn1c(NC(=O)CC(C)(C)C)cc(=O)n(C)c1=O | -1.17
O=C(Nc1ccc2oc(-c3ccccc3)nc2c1)c1ccncc1 | 1.62
Cc1nccn1-c1ncnc2sc3c(c12)CCCC3 | 2.86
O=C(c1ccc2snnc2c1)N1CCCC1 | 4.99
CCC(Oc1ccccc1)C(=O)Nc1cc(C)on1 (stereo not given) | 0.2
Cc1cc(C)n(Cc2ccccc2F)c(=O)c1C#N | 4.95

Structure (SMILES) | RAM network inhibition [%]
CC(=O)C1=C(O)C(=O)N(CC(=O)O)C1c1ccccc1Cl (stereo not given) | 2.43
O=C(C(c1ccccc1)c1ccccc1)N1CCOCC1 | 0.31
Cc1cccc(N2CCN(C(=O)C3CCCN(S(=O)(=O)c4cccc5cccnc45)C3)CC2)c1C (stereo not given) | 1
O=C(Cn1cc2c(n1)CCCCC2)N1CCCCC1 | -2.24
c1ccc(OCc2nn3c(-c4ccccn4)nnc3s2)cc1 | 2.54
Cc1ccc(Cl)cc1N1CCN(C(=O)CCC(=O)O)CC1 | 2.18
Clc1ccc(-c2nc(-c3ccccn3)no2)cc1Cl | 3.88
O=C(c1ccccc1)c1cccc(NC(=O)c2ccco2)c1 | -0.72
Cc1noc(NS(=O)(=O)c2ccc(NC(=O)CCn3c(=O)oc4ccccc43)cc2)c1C | 6.07
Cc1noc(C)c1CSCC(=O)OCC(=O)NC1CCCCC1 | 2.57
O=C(CCc1nc2ccccc2[nH]1)NCc1ccc2c(c1)OCO2 | 1.84
Nc1c(Br)cc(Br)c(N2CCCC2=O)c1Br | 0.63
C1=C(N2CCOCC2)/C(=C/c2nc3ccccc3[nH]2)CC1 | 2.44
COc1ccc(C(C)(C)C)cc1NC(=O)COC(=O)c1cnc(C)cn1 | 4.9
COc1ccccc1NC(=O)Nc1ccc(Br)cn1 | 8.69
Cc1onc(-c2ccccc2Cl)c1C(=O)N(C)C1CCCCC1 | 2.15
CSC1=N/C(=C\c2ccccc2F)C(=O)S1 | -0.79
Cc1nc2cc(-c3cccc(F)c3)nn2c(C)c1CCC(=O)N1CCN(c2ccccn2)CC1 | 4.65
COC(=O)c1c(NC(=O)CCN2CCOCC2)sc2c1CCCC2 | 4.32
CCOCCCNC(=O)C(NC(=O)CNC(C)=O)c1ccc(Cl)cc1 (stereo not given) | 2.91
